Compounds without any hit were thinned out: in the full panel of roughly 83,000, 20% have a hit.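 Testing used 96-well plates and a 48-hour single-concentration exposure. Example: -40 means 40% of the starting cells died.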 Calls of active or inactive are those of the source. Rule for the calls: active = growth percent below 10; inactive = the rest.
Columns and labels:
Assay in all cases: NCI-60 one-dose screen, 48 h (100 = growth as untreated, 0 = no growth, -100 = all killed)
[1] = tested on: SK-MEL-2 melanoma; settings: 10 µM unless noted
[2] = tested on: EKVX NSCLC; settings: 10 µM unless noted
[3] = tested on: SN12C renal; settings: 10 µM unless noted
[4] = tested on: UO-31 renal; settings: 10 µM unless noted
[5] = tested on: TK-10 renal; settings: 10 µM unless noted
[6] = tested on: ACHN renal; settings: 10 µM unless noted
[7] = tested on: CAKI-1 renal; settings: 10 µM
[8] = tested on: CCRF-CEM leukemia; settings: 10 µM unless noted
[9] = tested on: MOLT-4 leukemia; settings: 10 µM unless noted
[10] = tested on: SR leukemia; settings: 10 µM unless noted
[11] = tested on: RPMI-8226 leukemia; settings: 10 µM unless noted
[12] = tested on: OVCAR-8 ovarian; settings: 10 µM unless noted
[13] = tested on: OVCAR-5 ovarian; settings: 10 µM unless noted
[14] = tested on: OVCAR-4 ovarian; settings: 10 µM unless noted
[15] = tested on: SK-OV-3 ovarian; settings: 10 µM unless noted
[16] = tested on: IGROV1 ovarian; settings: 10 µM unless noted
[17] = tested on: OVCAR-3 ovarian; settings: 10 µM unless noted
[18] = tested on: HS 578T breast; settings: 10 µM unless noted
[19] = tested on: NCI/ADR-RES ovarian; settings: 10 µM unless noted
[20] = tested on: A498 renal; settings: 10 µM unless noted

Measured: growth

COc1cc(C(=O)C[n+]2ccc3ccccc3c2)cc(OC)c1OC
inactive: [1] 102% | [2] 98.6% | [3] 90.4% | [4] 94.2% | [5] 112% | [6] 106% | [7] 92.6% | [8] 97% | [9] 106% | [10] 102% | [11] 111% | [12] 100% | [13] 102% | [14] 104% | [15] 97.1% | [16] 95.8% | [17] 105% | [18] 94% | [19] 101%

CN(c1ccc(Br)cc1)S(=O)(=O)c1ccc(-c2cnc(C3CC3)o2)cc1
active: [19] 2.5%
inactive: [1] 69.5% | [2] 43.1% | [3] 30.2% | [4] 44.4% | [5] 87.6% | [6] 38.9% | [7] 36.9% | [8] 18% | [9] 23.5% | [10] 34.4% | [11] 15.9% | [12] 33.2% | [13] 46.7% | [14] 70.1% | [15] 73.7% | [16] 29.9% | [17] 23.7% | [18] 35.8%

CC(c1ccccc1)N1C(=O)/C(=C/c2csc(C#N)n2)SC1=S (centres undefined)
inactive: [1] 96.2% | [2] 98.5% | [3] 93.3% | [4] 64.8% | [5] 119% | [6] 87% | [7] 84.9% | [8] 10.5% | [9] 36.5% | [10] 48.9% | [11] 41.8% | [12] 93.4% | [13] 107% | [14] 98.1% | [15] 108% | [16] 90.9% | [17] 55.5% | [18] 103% | [19] 97.5%

CC(C)C(=O)Nc1ccc(-c2nc(-c3cccc(O)c3)c(-c3ccnc(Br)c3)[nH]2)cc1
inactive: [1] 44.1% | [2] 80.6% | [3] 63.5% | [4] 24% | [5] 81.1% | [6] 64.2% | [7] 45.1% | [20] 37.4% | [12] 49.5% | [13] 84.3% | [14] 43.4% | [15] 54.5% | [16] 59.4% | [17] 56.1% | [19] 92.3%
active: [9] 9.54% | [10] -3.9% | [18] -12%

COc1cc(/C=N/Nc2ccnc3cc(Cl)ccc23)cc(OC)c1O
active: [2] -71.8% | [3] -64.7% | [4] -96.4% | [5] -69.6% | [6] -98.2% | [7] -93% | [9] -13% | [10] -23.9% | [11] -9.43% | [12] -56% | [13] -5% | [16] -83.8% | [18] -38.8% | [19] 2.57%
inactive: [1] 119% | [20] 99.5% | [15] 109%

Oc1ccc(CSc2nnc(-c3ccc(Br)cc3)o2)c2cccnc12
inactive: [1] 68.1% | [2] 58.9% | [3] 45.2% | [5] 60% | [6] 17.8% | [7] 25.6% | [20] 74.5% | [9] 24.1% | [10] 42.3% | [11] 10.8% | [12] 27.7% | [13] 89.6% | [14] 22% | [15] 50.2% | [16] 31.6% | [17] 27.4% | [19] 13.4%
active: [4] 7.37% | [18] -2.18%

Oc1ccccc1/C=N/Nc1nc(N/N=C/c2ccccc2O)nc(N2CCOCC2)n1
active: [7] 4.56% | [14] -11.7%
inactive: [1] 72% | [2] 22.2% | [3] 27.2% | [4] 19.8% | [5] 47.9% | [6] 28.1% | [8] 42.3% | [9] 45.1% | [10] 16% | [11] 53.6% | [12] 12.7% | [13] 37% | [15] 11.9% | [16] 37% | [17] 33.6% | [18] 47% | [19] 22.9%

Nc1ccc(-c2nnc(SCc3ccc(O)c4ncccc34)n2-c2ccccc2)cc1
inactive: [1] 12.4% | [2] 30% | [5] 25.3% | [6] 12.4% | [7] 12.9% | [20] 15.8% | [9] 29.5% | [10] 36.5% | [11] 11.6% | [12] 12.5% | [13] 34.4% | [14] 12.4% | [16] 14.3% | [17] 19.2% | [19] 45.2%
active: [3] 5.29% | [4] 4.44% | [15] 8.19% | [18] 5.08%

O=C(N/N=C\c1ccc(Cl)cc1)c1ccc2nc(-c3ccc(Br)cc3)[nH]c2c1
inactive: [1] 82.7% | [4] 15.9% | [20] 65.4% | [9] 11.6% | [13] 36.8% | [15] 79.1% | [18] 15.6% | [19] 35.7%
active: [2] 0.288% | [3] -14.6% | [5] -26.8% | [6] -12.6% | [7] -17.8% | [10] -8.2% | [11] -8.35% | [12] -14.4% | [14] -44.1% | [16] -43.6%

O=C(CSc1nnc(-c2cccs2)n1-c1ccccc1)Nc1ccc(F)cc1
inactive: [1] 110% | [2] 90.9% | [3] 95.5% | [4] 59.1% | [5] 108% | [6] 90.9% | [7] 87.3% | [20] 84.7% | [9] 85.6% | [10] 71.6% | [11] 105% | [12] 93.5% | [13] 97.3% | [14] 96.4% | [16] 95.4% | [17] 111% | [18] 91.8% | [19] 90.7%

NCCN1CCN(c2nc(-c3ccccc3)nc3nc(-c4ccccc4)oc23)CC1
inactive: [1] 102% | [20] 61.7% | [10] 20.7% | [15] 100% | [18] 100%
active: [2] 2% | [3] -79.4% | [4] -89.2% | [5] -28.7% | [6] -95.4% | [7] -90.1% | [9] -0.256% | [11] -27.9% | [12] -16.4% | [13] -82.9% | [14] -59.7% | [16] -71.6% | [17] -78.6% | [19] -45.3%

O=C(NNc1nc2cc(F)ccc2n2cncc12)c1cnccn1
active: [6] 9.12% | [7] 7.86% | [9] 6.82%
inactive: [1] 36% | [2] 20.3% | [3] 34.2% | [4] 11.7% | [5] 44% | [8] 14.4% | [10] 17% | [11] 25.4% | [12] 21% | [13] 50% | [14] 31.1% | [15] 28.4% | [16] 27.6% | [17] 28.2% | [18] 71.8% | [19] 12.2%

C/C(=N/Nc1nc(N/N=C(/C)c2ccc([N+](=O)[O-])cc2)nc(N2CCOCC2)n1)c1ccc([N+](=O)[O-])cc1
inactive: [1] 96.4% | [2] 68.1% | [3] 73.7% | [4] 80.8% | [5] 127% | [6] 66.1% | [7] 77.9% | [8] 61.6% | [9] 78.9% | [10] 113% | [11] 64.7% | [12] 63.6% | [13] 95.5% | [14] 77.6% | [15] 113% | [16] 93.8% | [17] 88.4% | [18] 78.7% | [19] 68.7%

CCCCCCNC(=O)Oc1ccc(/C(=C(/C)c2ccc(OC)cc2)c2ccc(OCCN3CCCC3)cc2)cc1
inactive: [1] 93.4% | [2] 79.5% | [3] 82.3% | [4] 38.7% | [5] 116% | [6] 84.3% | [7] 87% | [8] 62.4% | [9] 30.4% | [11] 16.8% | [12] 86.6% | [13] 81.5% | [14] 84.8% | [15] 97.9% | [16] 65.7% | [17] 89.8% | [18] 83.7% | [19] 77%
active: [10] 5.51%

COC[C@@]1(C)CC[C@]2(C)CC[C@]3(C)C(=CC[C@@H]4[C@@]5(C)CCCNC(C)(C)[C@@H]5CC[C@]43C)C2C1 (some centres undefined)
active: [10] 4.07%
inactive: [1] 78.1% | [2] 76.9% | [3] 51.6% | [4] 90.4% | [5] 110% | [6] 87.1% | [7] 71.7% | [8] 47.7% | [9] 34.1% | [11] 21.3% | [12] 88.6% | [13] 80% | [14] 65.6% | [15] 104% | [16] 52.3% | [17] 78.3% | [18] 78.5% | [19] 72.6%

CCOC(=O)c1c(NCC(=O)Nc2ccc(Br)cc2)sc2c1CCCC2
inactive: [1] 68.7% | [2] 76% | [3] 18.2% | [4] 54.3% | [5] 81.4% | [6] 14.8% | [7] 27% | [8] 18.2% | [9] 16.8% | [10] 43.8% | [11] 27% | [12] 36.5% | [13] 27.2% | [14] 35.5% | [15] 66.9% | [16] 22% | [17] 10.3% | [18] 57.5% | [19] 25.2%
